Data: PubChem BioAssay AID1159580 (chemical genetic matrix, 2015)
About 2,000 (36%) of roughly 5,500 compounds were called active. About 18% were inconclusive and are not listed. Rule as the data show it: active = normalized growth mostly below about 0.91 (no sharp cut-off); inconclusive = no clear call, values can overlap the other calls; inactive = mostly above about 0.92. Some of the results follow.

Test: chemical genetic growth profiling, strain panel (AID 1159580);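 also: tested at 20 µM; growth read once vehicle control cultures reached saturation at 30 °C; 1 = growth at the plate median or of vehicle wells; lower values mean less growth of the strain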
Settings: S. cerevisiae deletion strains, growth OD

Measured: normalized growth

CC(=O)OC[C@H]1O[C@@H](Oc2cc(OC(C)=O)c3c(=O)cc(-c4ccc(OC(C)=O)cc4)oc3c2)[C@H](OC(C)=O)[C@@H](OC(C)=O)[C@@H]1OC(C)=O
inactive: locus YAL021C, strain ccr4, active compounds read low 1.04 | locus YAL026C, strain drs2, active compounds read low 1 | locus YAL030W, strain snc1, active compounds read low 1.01 | locus YBL061C, strain skt5, active compounds read low 0.981 | locus YBR009C, strain hhf1, active compounds read low 0.998 | locus YBR023C, strain chs3, active compounds read low 0.999 | locus YBR171W, strain sec66, active compounds read low 0.981 | locus YBR231C, strain swc5, active compounds read low 0.955 | locus YBR279W, strain paf1, active compounds read low 0.997 | locus YCL011C, strain gbp2, active compounds read low 1 | locus YCL016C, strain dcc1, active compounds read low 1.06 | locus YCL069W, strain vba3, active compounds read low 0.979 | locus YCR088W, strain abp1, active compounds read low 0.989 | locus YDL005C, strain med2, active compounds read low 0.977 | locus YDL040C, strain nat1, active compounds read low 1.02 | locus YDR001C, strain nth1, active compounds read low 1 | locus YDR069C, strain doa4, active compounds read low 0.953 | locus YDR137W, strain rgp1, active compounds read low 1.09 | locus YDR159W, strain sac3, active compounds read low 0.963 | locus YDR195W, strain ref2 0.936 | locus YDR297W, strain sur2, active compounds read low 0.988 | locus YDR334W, strain swr1, active compounds read low 0.979 | locus YDR335W, strain msn5, active compounds read low 0.989 | locus YDR392W, strain spt3, active compounds read low 0.966 | locus YEL003W, strain gim4, active compounds read low 0.979 | locus YEL037C, strain rad23, active compounds read low 0.986 | locus YEL061C, strain CIN8 (second series), active compounds read low 0.999 | locus YER015W, strain faa2, active compounds read low 1 | locus YER016W, strain bim1, active compounds read low 1.02 | locus YER111C, strain swi4, active compounds read low 1.03 | locus YER155C, strain BEM2 (second series), active compounds read low 0.985 | locus YFR010W, strain ubp6, active compounds read low 0.975 | locus YGL167C, strain pmr1, active compounds read low 0.992 | locus YGL173C, strain kem1, active compounds read low 0.973 | locus YGL227W, strain vid30, active compounds read low 0.995 | locus YGL240W, strain doc1, active compounds read low 0.983 | locus YGL253W, strain hxk2, active compounds read low 0.968 | locus YHR013C, strain ard1, active compounds read low 1.01 | locus YHR027C, strain rpn1, active compounds read low 1.01 | locus YHR142W, strain chs7, active compounds read low 1.02 | locus YJL092W, strain hpr5, active compounds read low 0.995 | locus YJL095W, strain BCK1 (second series), active compounds read low 1.04 | locus YJL115W, strain asf1, active compounds read low 0.98 | locus YJL129C, strain trk1, active compounds read low 0.984 | locus YJL154C, strain vps35, active compounds read low 0.98 | locus YJL164C, strain tpk1, active compounds read low 1.02 | locus YJL166W, strain qcr8, active compounds read low 0.989 | locus YJL187C, strain SWE1, active compounds read low 1 | locus YKL160W, strain elf1, active compounds read low 1.02 | locus YKR026C, strain gcn3, active compounds read low 0.977 | locus YKR091W, strain srl3, active compounds read low 0.999 | locus YLL001W, strain dnm1, active compounds read low 0.947 | locus YLL026W, active compounds read low 0.99 | locus YLL041C, strain sdh2, active compounds read low 0.991 | locus YLR027C, strain aat2, active compounds read low 0.981 | locus YLR221C, strain rsa3, active compounds read low 0.971 | locus YLR258W, strain gsy2, active compounds read low 1.01 | locus YLR262C, strain YPT6 (second series), active compounds read low 0.998 | locus YLR320W, strain mms22, active compounds read low 0.993 | locus YLR342W, strain FKS1, active compounds read low 0.985 | locus YLR357W, strain rsc2, active compounds read low 0.967 | locus YLR370C, strain arc18, active compounds read low 0.981 | locus YLR384C, strain iki3, active compounds read low 0.965 | locus YML120C, strain ndi1, active compounds read low 0.998 | locus YMR058W, strain fet3, active compounds read low 0.994 | locus YMR125W, strain sto1, active compounds read low 1 | locus YMR129W, active compounds read low 0.987 | locus YMR205C, strain PFK2, active compounds read low 1.01 | locus YMR231W, strain pep5, active compounds read low 0.969 | locus YNL071W, strain lat1, active compounds read low 0.998 | locus YNL209W, strain ssb2, active compounds read low 1 | locus YNL248C, strain rpa49, active compounds read low 0.961 | locus YNL322C, strain KRE1 (second series), active compounds read low 1.01 | locus YNR049C, strain mso1, active compounds read low 0.989 | locus YOR001W, strain rrp6, active compounds read low 0.953 | locus YOR070C, strain gyp1, active compounds read low 1.06 | locus YOR080W, strain dia2, active compounds read low 0.98 | locus YOR083W, strain WHI5, active compounds read low 1.03 | locus YOR106W, strain vam3, active compounds read low 1.01 | locus YOR265W, strain rbl2, active compounds read low 0.992 | locus YOR270C, strain vph1, active compounds read low 0.958 | locus YOR290C, strain snf2, active compounds read low 1.12 | locus YPL051W, strain arl3, active compounds read low 0.981 | locus YPL078C, strain atp4, active compounds read low 1.03 | locus YPL106C, strain sse1, active compounds read low 1.01 | locus YPL240C, strain hsp82, active compounds read low 0.989
